PubChem BioAssay AID1159580 (chemical genetic matrix, 2015)
Several values for one entry are separate records, joined by “and”; a condition that tells them apart may be missing. Equal entries are not always repeated. The campaign covered roughly 5,500 compounds. About 2,000 (36%) were called active. Another 18% or so got no clear call; they are omitted. No stated cut-off is given here; in the data, active means normalized growth mostly below about 0.91 (no sharp cut-off); inconclusive means no clear call, values can overlap the other calls; inactive means mostly above about 0.92. The list shows a part of the results.

Assay: chemical genetic growth profiling, strain panel (AID 1159580);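 further: tested at 20 µM; growth read once vehicle control cultures reached saturation at 30 °C; 1 = growth at the plate median or of vehicle wells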
Conditions: growth OD

Measured: normalized growth

COC(=O)c1c(C)cc(OC(=O)c2c(C)cc(O)c(C=O)c2O)c(C)c1O
active: S. cerevisiae deletion strains, locus YGR135W, strain pre9, stronger effect = lower value 0.893 | S. cerevisiae deletion strains, locus YKR001C, strain vps1, stronger effect = lower value 0.891
inactive: S. cerevisiae deletion strains, locus YAL013W, strain DEP1, stronger effect = lower value 0.93 | S. cerevisiae deletion strains, locus YBR021W, strain FUR4, stronger effect = lower value 1.05 | S. cerevisiae deletion strains, locus YBR229C, strain ROT2, stronger effect = lower value 1 | S. cerevisiae deletion strains, locus YCL029C, strain bik1, stronger effect = lower value 0.994 | S. cerevisiae deletion strains, locus YDL035C, strain GPR1, stronger effect = lower value 0.994 | S. cerevisiae deletion strains, locus YDL074C, strain BRE1, stronger effect = lower value 1.03 | S. cerevisiae deletion strains, locus YDL101C, strain DUN1, stronger effect = lower value 1.01 | S. cerevisiae deletion strains, locus YDL185W, strain tfp1, stronger effect = lower value 0.991 | S. cerevisiae deletion strains, locus YDL192W, strain arf1, stronger effect = lower value 0.934 | S. cerevisiae deletion strains, locus YDR101C, strain arx1, stronger effect = lower value 0.994 | S. cerevisiae deletion strains, locus YDR162C, strain NBP2, stronger effect = lower value 0.899 | S. cerevisiae deletion strains, locus YDR318W, strain mcm21, stronger effect = lower value 0.934 | S. cerevisiae deletion strains, locus YDR388W, stronger effect = lower value 0.988 | S. cerevisiae deletion strains, locus YDR502C, strain sam2, stronger effect = lower value 0.984 | S. cerevisiae deletion strains, locus YEL061C, strain CIN8, stronger effect = lower value 0.971 | S. cerevisiae deletion strains, locus YER110C, stronger effect = lower value 1.03 | S. cerevisiae deletion strains, locus YER155C, strain BEM2, stronger effect = lower value 1.03 | S. cerevisiae deletion strains, locus YER167W, strain BCK2, stronger effect = lower value 0.999 | S. cerevisiae deletion strains, locus YGL078C, strain dbp3, stronger effect = lower value 1.01 | S. cerevisiae deletion strains, locus YGL086W, strain mad1, stronger effect = lower value 0.942 | S. cerevisiae deletion strains, locus YGL248W, strain PDE1, stronger effect = lower value 0.98 | S. cerevisiae deletion strains, locus YGR078C, strain PAC10, stronger effect = lower value 0.971 | S. cerevisiae deletion strains, locus YGR229C, strain SMI1, stronger effect = lower value 0.919 | S. cerevisiae deletion strains, locus YGR252W, strain gcn5, stronger effect = lower value 1.01 | S. cerevisiae deletion strains, locus YHR030C, strain SLT2, stronger effect = lower value 0.999 and 0.975 | S. cerevisiae deletion strains, locus YHR079C, strain IRE1 (second series), stronger effect = lower value 0.999 | S. cerevisiae deletion strains, locus YHR079C, strain IRE1, stronger effect = lower value 0.978 | S. cerevisiae deletion strains, locus YHR094C, strain hxt1, stronger effect = lower value 1 | S. cerevisiae deletion strains, locus YHR129C, strain ARP1, stronger effect = lower value 0.963 | S. cerevisiae deletion strains, locus YHR200W, strain rpn10, stronger effect = lower value 0.962 | S. cerevisiae deletion strains, locus YIL066C, strain RNR3, stronger effect = lower value 0.985 | S. cerevisiae deletion strains, locus YIL073C, strain SPO22, stronger effect = lower value 1.02 | S. cerevisiae deletion strains, locus YIL125W, strain kgd1, stronger effect = lower value 0.991 | S. cerevisiae deletion strains, locus YIR030C, strain dcg1, stronger effect = lower value 1.03 | S. cerevisiae deletion strains, locus YJL095W, strain BCK1, stronger effect = lower value 0.975 and 0.987 | S. cerevisiae deletion strains, locus YJL134W, strain LCB3, stronger effect = lower value 1.01 | S. cerevisiae deletion strains, locus YJL168C, strain set2, stronger effect = lower value 1.01 | S. cerevisiae deletion strains, locus YJL187C, strain SWE1 (second series), stronger effect = lower value 0.972 | S. cerevisiae deletion strains, locus YJR043C, strain POL32, stronger effect = lower value 0.971 | S. cerevisiae deletion strains, locus YJR066W, strain TOR1, stronger effect = lower value 0.919 | S. cerevisiae deletion strains, locus YKL068W, stronger effect = lower value 1.03 | S. cerevisiae deletion strains, locus YKL085W, strain MDH1 (second series), stronger effect = lower value 0.987 | S. cerevisiae deletion strains, locus YKL085W, strain MDH1, stronger effect = lower value 0.987 | S. cerevisiae deletion strains, locus YLR039C, strain RIC1, stronger effect = lower value 0.947 | S. cerevisiae deletion strains, locus YLR058C, strain SHM2, stronger effect = lower value 0.957 | S. cerevisiae deletion strains, locus YLR102C, strain apc9, stronger effect = lower value 1.02 | S. cerevisiae deletion strains, locus YLR113W, strain HOG1, stronger effect = lower value 0.995 | S. cerevisiae deletion strains, locus YLR262C, strain YPT6, stronger effect = lower value 0.933 | S. cerevisiae deletion strains, locus YLR268W, strain sec22, stronger effect = lower value 0.916 | S. cerevisiae deletion strains, locus YLR330W, strain CHS5, stronger effect = lower value 1.01 | S. cerevisiae deletion strains, locus YLR342W, strain FKS1 (second series), stronger effect = lower value 1.07 | S. cerevisiae deletion strains, locus YLR371W, strain rom2, stronger effect = lower value 0.99 | S. cerevisiae deletion strains, locus YLR418C, strain cdc73, stronger effect = lower value 0.924 | S. cerevisiae deletion strains, locus YML016C, strain PPZ1, stronger effect = lower value 1 | S. cerevisiae deletion strains, locus YML032C, strain rad52, stronger effect = lower value 0.96 | S. cerevisiae deletion strains, locus YML124C, strain tub3, stronger effect = lower value 1 | S. cerevisiae deletion strains, locus YMR078C, strain ctf18, stronger effect = lower value 1.02 | S. cerevisiae deletion strains, locus YMR223W, strain ubp8, stronger effect = lower value 0.938 | S. cerevisiae deletion strains, locus YMR263W, strain SAP30, stronger effect = lower value 0.987 | S. cerevisiae deletion strains, locus YMR307W, strain GAS1, stronger effect = lower value 0.789 | S. cerevisiae deletion strains, locus YNL067W, strain RPL9B, stronger effect = lower value 0.972 | S. cerevisiae deletion strains, locus YNL183C, strain NPR1, stronger effect = lower value 0.917 | S. cerevisiae deletion strains, locus YNL233W, strain BNI4, stronger effect = lower value 0.982 | S. cerevisiae deletion strains, locus YNL250W, strain rad50, stronger effect = lower value 0.988 | S. cerevisiae deletion strains, locus YNL271C, strain bni1, stronger effect = lower value 1.03 | S. cerevisiae deletion strains, locus YNL298W, strain CLA4, stronger effect = lower value 1.01 | S. cerevisiae deletion strains, locus YNL307C, strain MCK1, stronger effect = lower value 1.01 | S. cerevisiae deletion strains, locus YNR052C, strain pop2, stronger effect = lower value 1 | S. cerevisiae deletion strains, locus YOL006C, strain TOP1, stronger effect = lower value 1.06 | S. cerevisiae deletion strains, locus YOL012C, strain htz1 0.816 | S. cerevisiae deletion strains, locus YOL147C, strain pex11, stronger effect = lower value 1.04 | S. cerevisiae deletion strains, locus YOR061W, strain CKA2, stronger effect = lower value 1 | S. cerevisiae deletion strains, locus YOR069W, strain VPS5, stronger effect = lower value 1 | S. cerevisiae deletion strains, locus YOR136W, strain idh2, stronger effect = lower value 1.02 | S. cerevisiae deletion strains, locus YOR144C, strain elg1, stronger effect = lower value 1.01 | S. cerevisiae deletion strains, locus YOR184W, strain ser1, stronger effect = lower value 0.931 | S. cerevisiae deletion strains, locus YOR231W, strain MKK1, stronger effect = lower value 0.981 | S. cerevisiae deletion strains, locus YOR316C, strain cot1, stronger effect = lower value 1.03 | S. cerevisiae deletion strains, locus YPL256C, strain CLN2, stronger effect = lower value 0.988 | S. cerevisiae deletion strains, locus YPR119W, strain clb2, stronger effect = lower value 0.996 | S. cerevisiae deletion strains, locus YPR141C, strain kar3, stronger effect = lower value 1 | S. cerevisiae deletion strains, locus YPR163C, strain tif3, stronger effect = lower value 1.01 | S. cerevisiae deletion strains, locus YPR167C, strain met16, stronger effect = lower value 0.963 | S. cerevisiae deletion strains, strain wtn01, stronger effect = lower value 0.948 | S. cerevisiae strains, strain wild type, stronger effect = lower value 0.926
